# In PubChem BioAssay AID2546 (National Center for Advancing Translational Sciences (NCATS), 2010):
# Screen size: about 310,000 compounds; about 11,000 (3.5%) were called active. Another 8% or so got no clear call; they are omitted. Many of the other results were omitted from the sample, so actives are more common in it than they were. Values without a mark were called inactive. Calls come from the whole dose curve; as a rule, active = well fitted inhibition curve with a large enough effect; inconclusive = small, poorly fitted or top-dose-only effect, or effect the other way; inactive = flat fitted curve, though single readings scatter.
# Experiment: VP16 counterscreen qHTS for inhibitors of ROR gamma transcriptional activity;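 note: Gal4-VP16 expression switched on by copper sulfate through the metallothionein promoter; nearly all actives have a fitted effect of over 50% in size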
# Conditions: Drosophila S2 Gal4-VP16 UAS-luciferase, luminescence, 20 h; series mostly up to 53.6 µM; activity, negative = inhibition: at the top concentration
# % is set by controls: 0 for no effect and ±100 for the full control effect; potency is the fitted concentration of half-maximal effect.
Structure (SMILES),"activity, negative = inhibition",Potency
COc1ccc(-c2nc3ccccc3c(=O)n2CCc2ccc(O)cc2)cc1,4.13%,
O=C(CSc1ccc(-c2ccccn2)nn1)Nc1ccccc1,8.15%,
O=c1cc(-c2ccc(O)cc2)oc2c(-c3cc(-c4cc(=O)c5c(O)cc(O)cc5o4)ccc3O)c(O)ccc12,-14.7%,
O=C(CN1CCC(NC(=O)Nc2ccccc2)CC1)Nc1cccc([N+](=O)[O-])c1,-0.0438%,
CCc1ccc(-n2c(=S)sc3c(=O)n(-c4ccccc4OC)c(=S)[nH]c32)cc1,-8.14%,
CC1CCN(c2ccc(S(=O)(=O)Nc3cc(C(=O)O)cc(C(=O)O)c3)cc2[N+](=O)[O-])CC1,-8.43%,
COc1ccc(N(C(=O)c2snc(C(N)=O)c2N)C(C(=O)NC2CCCC2)c2ccc(C)o2)c(OC)c1 (stereo unspecified),5.86%,
CCOC(=O)c1cc(C(=O)Nc2ccc(S(=O)(=O)Nc3ccc(OC)cc3)cc2)nn1C,-13.2%,
CN(CCc1ccccn1)C(=O)c1ccc(OC2CCN(CCc3ccccc3)CC2)cc1,2.42%,
Cc1nc2ccc(C(=O)O)cc2[nH]1,-8.16%,
Cc1n[nH]c(=O)n1-c1ccc(Oc2ccccc2)cc1,,0.891 µM (active)
CCOc1cc(NC(=O)c2ccccn2)c(OCC)cc1NC(=O)c1ccc(OC)cc1,4.71%,
O=c1cc(-c2ccc(O)c(O)c2)oc2cccc(O)c12,,12.6 µM (active)
CC(C)c1cc(C(=O)N/N=C/c2ccoc2)c(O)c(C(C)C)c1,,3.16 µM (active)
CCCNC(=S)N1CCC(NC(=O)c2ccc(OC)cc2)CC1,-0.164%,
CS(=O)(=O)c1ccc(Cl)c(NC(=O)Nc2ccccc2)c1,8.24%,
Cc1cc(C(C)(C)C)n2nc(C)c(-c3ccccc3)c2n1,-4.74%,
CC(=O)Nc1ccc(C(=O)N(C2=NC(C)CS2)c2ccc(Cl)cc2)cc1 (stereo unspecified),3.56%,
CCC(C)(C)NC(=O)CN(C(=O)CCC(=O)Nc1nccs1)c1ccc2c(c1)OCO2,13.8%,
O=C1CCN(CCCc2ccccc2)CCN1CCO,-20.6%,
Cc1ccccc1-n1cc(CNC(=O)C2CCC(=O)N(C3CC3)C2)cn1 (stereo unspecified),-2.71%,
CCOc1ccc(N(CC(=O)NCCc2ccc(F)cc2)S(=O)(=O)c2ccccc2)cc1,-5.48%,

Structure (SMILES),"activity, negative = inhibition",Potency
COc1ccc(NC(=O)CSc2nncc(=O)n2N)cc1OC,-8.72%,
Cc1onc(C(=O)Nc2ccc3c(c2)OCO3)c1[N+](=O)[O-],-0.154%,
CCCc1nc(SCC(=O)N2CCCC2)c2c(=O)n(C)c(=O)n(C)c2n1,7.13%,
CCCn1nnnc1NC(=O)COc1ccc(Cl)cc1C,,2 µM (active)
COc1ccc(NC(=O)Cn2ncn3c(cc4ccccc43)c2=O)c(OC)c1OC,0.993%,
COc1cccc(/C=C/c2ccc3ccccc3n2)c1OC(C)=O,,5.01 µM (active)
Cn1cccc1/C=N/NC(=O)c1ccc(OC(F)(F)C(F)F)cc1,,5.62 µM (active)
CN(C)Cc1c(O)ccc2c(=O)c(-c3ccccc3Cl)coc12,-6.46%,
Nc1ncc(CN2CCCC(C(=O)Nc3ccc(-c4ccco4)cc3)C2)cn1 (stereo unspecified),2.6%,
CCN1/C(=C/C(=S)Nc2ccccc2)Sc2ccccc21,,12.6 µM (active)
O=C(Nc1ccc(S(=O)(=O)N2CCCCCC2)cc1)c1c(F)cccc1F,-14.4%,
COc1ccc(/C=C2\SC(=O)N(CCC(=O)NCCCn3ccnc3)C2=O)cc1,0.385%,
CSc1ncc(C(=O)NCCCc2ccccc2)c(C)n1,21.5%,
Cc1ccccc1N1CC(C(=O)Nc2nnc(SCCC3OCCO3)s2)CC1=O (stereo unspecified),-0.0441%,
COc1ccc(S(=O)(=O)Nc2ccc3oc(C)c(C(C)=O)c3c2)cc1,,11.2 µM (active)
O=C(Cc1ccccc1)NC(=S)Nc1ccc(N2CCCCC2)cc1,,3.55 µM (active)
CCc1ccc(-c2nnn(Cc3nn[nH]n3)n2)cc1,1.37%,
O=C(Nc1ccccc1C(=O)NCCCn1ccnc1)c1ccc(Cl)cc1Cl,-8.8%,
CC1CCN(c2ccc(C(=O)NCc3ccc4c(c3)OCO4)cc2[N+](=O)[O-])CC1,2.28%,
Cc1cc(C(=O)NCCc2ccc(Cl)cc2)c(C)o1,-6.63%,
COc1ccc(OCc2cc(C(=O)N3CCCC3)no2)c2ccccc12,12.5%,
COc1ccc(C2CC(c3ccccc3)Nc3ncnn32)cc1 (stereo unspecified),4.97%,

Structure (SMILES),"activity, negative = inhibition",Potency
N=c1oc2ccccc2cc1C(=O)N/N=C/c1ccccc1,-9.15%,
Cc1cc(C(=O)N/N=C/c2cc([N+](=O)[O-])cc(C)c2O)n[nH]1,,14.1 µM (active)
CN1/C(=C\C(=O)c2cccnc2Cl)C(C)(C)c2ccccc21,-8.82%,
CS(=O)(=O)N1CCc2cc(C(=O)Nc3ccccc3Br)ccc21,24.9%,
CCn1cc(C(=O)NCC(=O)NC(C)(C)CO)c(=O)c2cc3c(cc21)OCO3,-2.53%,
Cn1c(CNC(=O)c2ccccc2F)nnc1SCc1ccc(F)cc1,-1.58%,
O=C(NNC(=S)NC(=O)c1cn(-c2ccccc2)nc1-c1ccccc1)c1ccncc1,,8.91 µM (active)
CCOC(=O)CC1COCCN1C(=O)c1cc(COc2ccc(F)c(F)c2)on1 (stereo unspecified),18.2%,
COc1nnc(-c2ccc(C)c(S(=O)(=O)N(C)C)c2)c2ccccc12,-12%,
Cc1ccc(-c2ccnc3[nH]n(-c4ccccc4)c(=O)c23)cc1,-8.24%,
O=C(CSc1ncn[nH]1)Nc1nc(-c2cccc([N+](=O)[O-])c2)cs1,,17.8 µM (active)
Cc1ccc(C(C)C)c(OCCSc2nc3ccccc3n2CC(=O)O)c1,3.88%,
CCOc1ccccc1N1CCN(C(=S)Nc2ccc(S(N)(=O)=O)cc2)CC1,-15.7%,
O=C(Nc1ccccc1Cl)Nn1cnnc1,-1.62%,
Cc1cc(N2C(=O)C(O)=C(C(=O)c3ccc(C)o3)C2c2ccc(OCc3ccccc3)cc2)no1 (stereo unspecified),0.706%,
COc1ccc2cc(C(=O)C3CCCN(C(=O)c4sc(C)nc4C)C3)ccc2c1 (stereo unspecified),-3.81%,
CC(=O)NC(=O)c1ccccc1O,-11.3%,
C=CCn1c(SCC(=O)NC)nnc1C12CC3CC(CC(C3)C1)C2,0.249%,
CCOC(=O)N/N=C/c1cn(Cc2ccccc2Cl)c2ccccc12,-29.6%,
O=C(CCCl)Nc1ccc(S(=O)(=O)NCc2ccco2)cc1,-11.5%,
Cc1ccc(NS(=O)(=O)c2ccc3c(c2)n(C)c(=O)c(=O)n3C)c(C)c1,-22.3%,
Cc1ccc(/C=N/NC(=O)CNC(=O)COc2ccccc2)o1,2.06%,

Structure (SMILES),"activity, negative = inhibition",Potency
O=C(NNC(=S)Nc1ccccc1)c1cccc(S(=O)(=O)N2CCOCC2)c1,2.35%,
CC/C(C)=N/Nc1nc2sc3c(c2c(=O)[nH]1)CC(C)(C)OC3,-5.75%,
C/C(=N/NC(=S)Nc1ccccc1)c1ccc2c(c1)OCO2,,4.47 µM (active)
CCN(C(=O)c1cc([N+](=O)[O-])ccc1NCc1cccnc1)c1ccccc1,-7.93%,
CN(c1ccccc1)S(=O)(=O)c1cc(C(=O)OCC(=O)N2CCN(C(=O)c3ccco3)CC2)ccc1Cl,7.37%,
Cn1c(C(=O)N2CCCC(C(=O)NCc3ccccc3)C2)cc2sccc21 (stereo unspecified),0.53%,
O=S(=O)(NCc1ccccn1)c1ccc(F)cc1,8.94%,
CCOc1ccc(NC(=O)C2CCN(C(=O)N3CCOc4ccccc43)CC2)cc1,-5.72%,
Cc1ccc(NC(=O)C(C)c2cccc(C(=O)c3ccccc3)c2)cc1 (stereo unspecified),,7.08 µM (active)
CCc1ccc(C(=O)NC(=S)Nc2ccccc2N2CCOCC2)cc1,,3.16 µM (active)
CCSc1ncc(Cl)c(C(=O)Nc2cc(C)ccc2C)n1,0.583%,
O=C(/C=C/c1ccccc1[N+](=O)[O-])NCC1CCCO1 (stereo unspecified),3.92%,
COc1cccc(CNc2nc(C(F)(F)F)nc3ccccc23)c1,-10.5%,
CCOC(=O)c1ccc(NC(=O)C2CC(=O)Nc3nc4ccccc4n32)cc1 (stereo unspecified),2.42%,
Cc1cc(N2CCCC2)n2nc(C)c(-c3ccccc3)c2n1,8.17%,
Cc1ccn(CC(=O)N2N=C(C(F)F)CC2(O)C(F)F)n1 (stereo unspecified),0.0819%,
c1ccc2cc3c(NCCN4CCOCC4)ccnc3cc2c1,,12.6 µM (active)
O=C1c2ccccc2C(=O)N1CCOc1ccc(F)cc1,3.46%,
COc1cc(S(=O)(=O)Nc2ncn[nH]2)ccc1Cl,-0.0885%,
COc1cccc(C(=O)CC(=O)C(=O)Nc2ccc([N+](=O)[O-])cc2C)c1,-23.3%,
CCCc1cc(-c2n[nH]c(=S)n2CC)c2ccccc2n1,-5.97%,
Brc1cc(/C=N/n2cnnc2)oc1Br,-2.44%,

Structure (SMILES),"activity, negative = inhibition",Potency
Cc1cc(Br)ccc1NC(=S)NC1CCCC1,,5.62 µM (active)
CC(CC(=O)N1CCN(c2ccccc2)CC1)S(=O)(=O)c1ccc2c(c1)NC(=O)CS2 (stereo unspecified),0.387%,
C=CCOC(=O)C1=C(C)NC(C)=C(C(=O)OCC=C)C1c1cccs1,0.696%,
Cc1ccc(NC(=O)c2cc(-c3ccccc3O)n[nH]2)cc1C,-8.32%,
COc1ccc(C)cc1Nc1nc(-c2c(C)[nH]c3ccccc23)cs1,-9.12%,
FC(F)(F)C1CCCN(c2nsc3ccccc23)C1 (stereo unspecified),,28.2 µM (active)
COc1ccc(NC(=O)CCN2C(=O)/C(=C/c3ccc4c(c3)OCO4)SC2=S)cc1,-2.97%,
Cc1cccc(-c2nc(Nc3ccc(O)cc3)c3ccccc3n2)c1,-10.1%,
CCc1ccc(NC(=O)CCNS(=O)(=O)c2cccs2)cc1,5.31%,
Cc1ccc(C2CCN(C(=S)Nc3cccc(Cl)c3)C2)cc1 (stereo unspecified),,12.6 µM (active)
O=C(/C=C/c1ccco1)Nc1cccc(-c2nc3ccccc3[nH]2)c1,12.4%,
Cc1onc(-c2ccccc2)c1C(=O)N1CCN(S(=O)(=O)c2ccccc2C(F)(F)F)CC1,1.76%,
O=C(NCCc1ccccc1Cl)C1CCC(=O)N(CCCc2ccccc2)C1 (stereo unspecified),-8.62%,
c1coc(CNc2ncnc3ccccc23)c1,,10 µM (active)
CC(C)(C)Cc1nnc(NC(=O)c2cc(-c3ccccc3)nc3ccccc23)s1,,12.6 µM (active)
Cc1ccc(OCc2cc(C(=O)N(C)CCc3ccccc3)no2)cc1C,-6.16%,
COc1ccc(NC(=O)C2CCC(CNC(=O)[C@@H]3Cc4ccccc4CN3)CC2)cc1 (stereo partly specified),-7.43%,
Cn1c(CO)cnc1SCc1ccccc1,1.65%,
